Compound activity deposited in PubChem BioAssay by several laboratories.
In the library only some 2.3% were active in any assay of this set; here they are far more common.
MCL1 BIM primary – inhibitors of human MCL1 binding to BIM-BH3 peptide; 320,000 tested, 0.68% active; GST-MCL1 / FITC-Bim-BH3 fluorescence polarization; Q07820; AID 2057; inhibition, % at 10.9 µM;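 active = inhibition above the mean inhibition of all tested compounds plus 3 SD, set per campaign, cut at about 40% in these data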;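 note: 0% = DMSO wells and 100% = unlabeled Bim-BH3 peptide control; higher means more loss of mP so more displacement of Bim peptide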
Target sequence (Q07820 whole entry, looked up): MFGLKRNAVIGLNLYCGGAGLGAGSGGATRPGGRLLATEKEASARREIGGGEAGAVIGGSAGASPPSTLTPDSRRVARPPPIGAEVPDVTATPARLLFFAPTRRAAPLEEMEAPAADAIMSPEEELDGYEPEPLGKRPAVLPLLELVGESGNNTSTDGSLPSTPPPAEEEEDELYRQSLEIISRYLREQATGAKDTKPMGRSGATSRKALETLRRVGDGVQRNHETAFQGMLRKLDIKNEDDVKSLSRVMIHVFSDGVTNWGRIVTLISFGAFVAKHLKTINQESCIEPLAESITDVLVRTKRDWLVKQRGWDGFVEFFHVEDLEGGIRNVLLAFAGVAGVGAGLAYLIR
Mcl1 Bid PPI – disrupts binding of human Mcl-1 to Bid peptide; TR-FRET Mcl-1/Bid-Dy647 peptide binding, 1536-well; inhibition, % at 21.7 µM; 220,000 tested, 0.97% active;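 active = compounds that cut the binding signal by more than half at the single screening dose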;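 note: His-tagged Mcl-1 with europium anti-His antibody binding Bid BH3 peptide; 0% = Mcl-1 plus peptide wells and 100% = peptide-only wells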
Mcl1-Noxa inh – disrupts binding of human Mcl-1 to Noxa peptide; Q07820; AID 1022; 220,000 tested, 1.5% active; TR-FRET Mcl-1/Noxa peptide binding, 2 h; inhibition, % at 21.7 µM;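 active = compounds that cut the protein-peptide binding signal by more than 50% relative to plate controls in a single-dose test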;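 note: His-tagged Mcl-1 with rhodamine Noxa BH3 peptide and terbium anti-His antibody; 0% = Mcl-1 plus Noxa peptide wells and 100% = peptide-only wells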
GLD-1 RNA inh – GLD-1-TGE RNA interaction inhibition (C. elegans) | purified GLD-1 + fluorescein TGE RNA, fluorescence polarization | Q17339 | 320,000 tested, 0.44% active | AID 2280 | inhibition, % at 5.96 µM;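 active = percent inhibition above a per-plate cutoff, the plate mean of test compounds plus 3 SD, cut at about 30% in these data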;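 note: 0% = DMSO wells with GLD-1 and probe and 100% = wells lacking GLD-1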
Mcl-1 Bim block – human Bim-Mcl-1 interaction inhibition | Q07820 | Bead-based flow cytometry, Bim peptide-Mcl-1 binding | inhibition, % at 10 µM | 190,000 tested, 0.1% active | AID 1009; in the data active = inhibition above about 40%;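 note: 0% = no compound tracer wells and 100% = peptide blocker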
Bcl-xL primary – inhibitors of human Bcl-xL. 320,000 tested, 0.7% active. inhibition, % at 10.9 µM. GST-Bcl-xL / FITC-Bim BH3 peptide fluorescence polarization;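 active = inhibition above the mean of all tested compounds plus 3 SD, cutoff set per campaign, cut at about 30% in these data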;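 note: 0% = DMSO wells and 100% = unlabeled Bim-BH3 peptide competitor; inhibitors lower millipolarization by displacing the labeled peptide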
Target sequence (Q07817 whole entry, looked up): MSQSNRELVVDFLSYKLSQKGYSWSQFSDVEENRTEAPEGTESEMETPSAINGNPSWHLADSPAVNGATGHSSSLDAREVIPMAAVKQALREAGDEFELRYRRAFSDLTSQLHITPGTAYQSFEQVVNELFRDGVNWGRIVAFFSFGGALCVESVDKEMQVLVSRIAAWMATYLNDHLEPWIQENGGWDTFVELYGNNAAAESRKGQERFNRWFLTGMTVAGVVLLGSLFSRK
* = called active by the depositor; x = no result given.

SMILES	MCL1 BIM primary	Mcl1 Bid PPI	Mcl1-Noxa inh	GLD-1 RNA inh	Mcl-1 Bim block	Bcl-xL primary
O=C(CCCOc1ccccc1)NN1C(=O)NC2(CCCCC2)C1=O	-1	x	x	3	x	-1
Cc1occc1C(=O)N/N=C/c1ccc(N(C)C)cc1	10	74*	37	0	x	1
O=C(NC1CCCC1)c1cc(Cl)ccc1[N+](=O)[O-]	-4	0	11	-6	-6	-1
Cc1ccc(-c2cc(C(=O)N3CC(C)CC(C)C3)c3ccccc3n2)o1 (centres undefined)	24	x	x	6	x	21
COc1ccc(C(=O)c2sc3nc(-c4ccccc4)ccc3c2N)cc1OC	-37	59*	95*	-26	15	2
CCN(CC(=O)Nc1c(F)cccc1F)C(=O)CCN1C(=O)C2CCCCC2C1=O (centres undefined)	3	x	x	0	x	5
O=C(c1ccncc1)N1CCN(C2CCC(c3ccccc3)CC2)CC1 (centres undefined)	-8	-11	28	1	x	0
O=[N+]([O-])c1cccc(COc2ncnc3cc([N+](=O)[O-])ccc23)c1	-1	-50	53*	-1	x	-2
COc1ccc(-n2c(Cc3cccn3C)nnc2SCC(=O)NCc2ccccc2Cl)cc1	3	65*	-6	-6	-1	-2
O=C(O)c1ccccc1NC(c1ccccc1)c1ccc(Cl)cc1 (centres undefined)	7	x	x	5	x	9
CCCN(C(=O)c1c(-c2ccccc2)noc1C)c1c(N)n(Cc2ccccc2)c(=O)[nH]c1=O	5	x	x	5	x	3
COc1ccc(N2C(=O)[C@@H]3[C@H](C2=O)[C@H]2c4ccccc4C=CN2[C@@H]3C(C)=O)cc1	26	-6	6	22	-1	34*
CSc1nc(NCc2ccco2)c2c3c(sc2n1)CN(C)CC3	17	9	57*	-7	2	16
Cc1c(C(=O)N(CCC#N)c2ccccc2)sc2nc3n(c(=O)c12)CCCC3	6	x	x	5	x	9
Oc1ccc(C=Nc2ccc3ncccc3c2)c(O)c1	11	-53	-2	2	5	7
COc1cc(C(=O)Nc2ccc(N3CCCS3(=O)=O)cc2)c([N+](=O)[O-])cc1OC	-1	x	x	7	x	3
CS(=O)(=O)c1ccc(-c2csc(-c3cccnc3)n2)cc1	5	x	x	-2	x	31*
COC(=O)C1=C(C)NC2=C(C(=O)CCC2)C1c1ccc(-c2ccsc2C(=O)OC)o1 (centres undefined)	1	-19	7	0	x	6
Cc1ccccc1OCC(=O)NCCCNC(=O)c1ccccn1	-1	x	x	5	x	-2
CCN(C(=O)COC(=O)CCc1ccccc1)c1ccccc1	-6	x	x	-7	x	-5
COc1ccccc1CCc1nnc(CCC(=O)NC(C)Cc2cccnc2)o1 (centres undefined)	12	83*	9	6	0	6
CC1CCC(C(C)C)C2=C1C(C#N)(C#N)C(C#N)(C#N)C(c1ccccc1)N2 (centres undefined)	10	-36	56*	21	0	16
CCOC(=O)c1ccccc1NC(=O)COC(=O)CN1C(=O)NC2(CCCC2)C1=O	2	x	x	2	x	2
Cc1ccccc1C1C(C#N)=C2NC(=O)c3c(sc4c3CCCCC4)N2C2=C1C(=O)CC(C)(C)C2 (centres undefined)	34	-130	-111	101*	1	30
c1ccc2nc3ccccc3nc2c1	1	86*	38	0	0	2
SMILES	MCL1 BIM primary	Mcl1 Bid PPI	Mcl1-Noxa inh	GLD-1 RNA inh	Mcl-1 Bim block	Bcl-xL primary
Cc1ccc(C(=O)NC2CCCc3c2cnn3-c2ccc(F)cc2F)cn1 (centres undefined)	0	x	x	7	x	2
O=c1c(Cl)c(N/N=C/c2ccc(Br)cc2)cnn1-c1ccccc1	-1	63*	52*	7	-3	-24
Cc1cc(NC(=O)CS(=O)(=O)c2ccc(Cl)cc2)no1	8	x	x	9	x	6
O=[N+]([O-])c1ccccc1N/N=C/c1cccc(O)c1O	12	0	54*	6	x	8
O=C(Nc1ccccc1C(=O)N1CCCCC1)c1cc(F)c(F)cc1Cl	-6	x	x	6	x	0
CCOC(=O)NC(=O)/C(C#N)=C/c1ccc(N(C)C)cc1	-89	82*	-2	-144	x	-62
O=C(CSc1nnc2c(n1)[nH]c1ccccc12)NCc1ccco1	13	-27	73*	1	-6	12
Cc1ccc2nc3c(cc(C(N)=S)c(=N)n3CCCOC(C)C)c(=O)n2c1	39	-28	-4	12	1	39*
Clc1ccc2c(N/N=C/c3cccc(Br)c3)ccnc2c1	-28	60*	47	-10	10	-8
CCOC(=O)c1c(NC(=O)COC(=O)Cn2c(C)nc3ccccc32)sc2c1CCCC2	-4	56*	3	0	-149	1
CC1SC(C)C(=O)N(CC(=O)Nc2ccc3c(c2)OCO3)C1=O (centres undefined)	4	-19	34	-3	-2	3
Cc1ccccc1NC(=S)N/N=C1\CC(C)(C)Oc2ccc(O)cc21	8	-131	-63	4	-3	82*
CCCCn1c(N)c(N(CCOC)C(=O)CSCc2ccc(C)cc2)c(=O)[nH]c1=O	4	x	x	2	x	8
COc1ccc(NC(=O)c2ccccc2NC(=O)COc2ccccc2)cc1	1	53*	-70	0	4	0
CC(C)(C)N=C1NN=C(c2cc3ccccc3o2)CS1	15	-11	71*	9	-4	14
CCN(CC)C(=O)CSc1nc2c(sc(=S)n2-c2ccccc2)c(=O)n1Cc1ccco1	5	-6	8	-1	-6	50*
O=C(NCc1cc2ccccc2[nH]1)c1ccccc1F	-13	x	x	-4	x	1
CN1CCN(c2cc(N3CCN(C(=O)c4ccco4)CC3)c3c4c(onc24)-c2ccccc2C3=O)CC1	43*	x	x	6	x	37*
COc1ccc(-c2[nH]c(-c3ccc(C(=O)O)cc3)nc2-c2ccccc2)cc1	7	-37	-3	5	0	11
Cc1ccn2c(Nc3ccc4c(c3)OCO4)c(-c3ccc(O)cc3)nc2c1	9	-98	51*	0	x	8
CC1CCCCC1NC(=O)COC(=O)c1c2c(nc3ccccc13)/C(=C/c1ccco1)CC2 (centres undefined)	-15	-47	52*	1	8	4
NC(=O)[C@@H]1CCCN1Cc1nc(-c2cccs2)no1	4	-46	54*	-7	-3	4
CC(C)c1ccc(-c2nnc(SCC(=O)NC3CC3)n2C)cc1	-3	x	x	5	x	1
